Results filed as inconclusive are left out. Where a structure was tested more than once in an assay, its records may differ in their call. The source made the active and inactive calls. Unless noted, calls come from the whole dose curve; as a rule, active = well fitted curve in the direction sought with a large enough effect in the repeat runs; inconclusive = weak or mixed curves; inactive = no such curve, though single readings can be large; an effect the other way counts as inactive or inconclusive.

Assay [1] in a line: qHTS assay to identify small molecule agonists of the peroxisome proliferator-activated receptor delta (PPARd) signaling pathway - cell viability counter screen (AID 743211). Note: nearly all actives have a fitted effect of over 55% in size. In a few lines: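 PPARd-bla HEK293H cells (3000/well) were pre-incubated 5 h at 37 C, then exposed to compound for 17 h at 37 C. After 2 h with LiveBLAzer substrate, CellTiter-Glo was added to the same wells; luminescence read after 30 min at room temperature.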

Assay [2] has as its target Peroxisome proliferator-activated receptor delta (Homo sapiens) (UniProt Q03181). In words: qHTS assay to identify small molecule agonists of the peroxisome proliferator-activated receptor delta (PPARd) signaling pathway (AID 743212; calls by dose curve). In outline:
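GeneBLAzer PPARd UAS-bla HEK293H cells (beta-lactamase reporter under UAS control), plated and rested 5 h at 37 C, then exposed to compounds in DMSO at 37 C; LiveBLAzer B/G FRET substrate added, 2 h room temperature, fluorescence read.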

Assay [3] in a line: qHTS assay to identify small molecule antagonists of the peroxisome proliferator-activated receptor delta (PPARd) signaling pathway - cell viability counter screen (AID 743213). Note: nearly all actives have a fitted effect of over 50% in size. Note: potency is the fitted concentration of half-maximal effect. In a few lines:
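PPARd-bla HEK293H cells (3000/well) got compound plus 300 nM L165041 agonist for 17 h at 37 C. Viability in the same wells came from CellTiter-Glo luminescence after 30 min at room temperature.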

Assay [4] has as its target Peroxisome proliferator-activated receptor delta (Homo sapiens) (UniProt Q03181). The assay can be described thus: qHTS assay to identify small molecule antagonists of the peroxisome proliferator-activated receptor delta (PPARd) signaling pathway (AID 743215; active = well fitted inhibition curve with a large enough effect in the signal ratio in the repeat runs, not every such curve was filed as active; the % refers to the signal ratio;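 note: cells stimulated with agonist L165041 at 300 nM final during compound exposure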; note: potency is the fitted concentration of half-maximal effect). In a few lines: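 Inhibition of L165041-driven (300 nM final) PPARd signaling is scored in HEK293H UAS-bla cells. Exposure lasts 17 h at 37 C; beta-lactamase activity is then read by FRET substrate fluorescence after 2 h at room temperature.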

Assay [5] deals with Bile acid receptor (Homo sapiens) (UniProt Q96RI1). The assay can be described thus: qHTS assay to identify small molecule antagonists of the farnesoid-X-receptor (FXR) signaling pathway (AID 743217; active = well fitted inhibition curve with a large enough effect in the signal ratio in the repeat runs, not every such curve was filed as active; the % refers to the signal ratio). In a few lines:
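Antagonist mode against 50 uM (final) chenodeoxycholic acid stimulation in FXR-bla HEK 293T cells, 16 h at 37 °C. Inhibition detected as reduced beta-lactamase activity via LiveBLAzer B/G FRET fluorescence after 2 h at room temperature.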

The nature of assay [6]: qHTS assay to identify small molecule agonists of the farnesoid-X-receptor (FXR) signaling pathway - cell viability counter screen (AID 743218). Note: nearly all actives have a fitted effect of over 45% in size. In a few lines:
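Cytotoxicity counter-screen run in parallel, same wells: FXR-UAS-bla HEK 293T cells dosed 16 h at 37 C, viability read by CellTiter-Glo luminescence after 30 min at room temperature.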

The target in assay [7] is Bile acid receptor (Homo sapiens) (UniProt Q96RI1). The assay can be described thus: qHTS assay to identify small molecule agonists of the farnesoid-X-receptor (FXR) signaling pathway (AID 743220; active = well fitted activation curve with a large enough effect in the signal ratio in the repeat runs, not every such curve was filed as active; the % refers to the signal ratio). In outline:
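Beta-lactamase reporter under UAS control in GeneBLAzer FXR HEK 293T cells (5000/well) measured with LiveBLAzer FRET substrate after 2 h at room temperature. Compound exposure lasted 16 h at 37C.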

Assay [8] is described as follows: qHTS assay to identify small molecule antagonists of the farnesoid-X-receptor (FXR) signaling pathway - cell viability counter screen (AID 743221; active = well fitted cell-killing curve with a large enough effect in the repeat runs, not every such curve was filed as active; note: nearly all actives have a fitted effect of over 50% in size). In a few lines: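 GeneBLAzer FXR-UAS-bla HEK 293T cells, compound plus chenodeoxycholic acid (50 uM final), 16 h at 37 C. CellTiter-Glo added to the same wells after the beta-lactamase read; luminescence read after 30 min at room temperature as viability.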

Assay [9] has as its target Vitamin D3 receptor (Homo sapiens) (UniProt P11473). The assay can be described thus: qHTS assay to identify small molecule agonists of the vitamin D receptor (VDR) signaling pathway (AID 743222; calls by dose curve). In outline:
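Quantitative HTS agonist-mode screen: compounds in DMSO were pin-transferred onto VDR-bla cells and incubated 16 h at 37C, 5% CO2. Reporter activity was detected with LiveBLAzer B/G FRET substrate after 2 h at room temperature.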

Assay [10] has the same target. In words: qHTS assay to identify small molecule antagonists of the vitamin D receptor (VDR) signaling pathway (AID 743223; active = well fitted inhibition curve with a large enough effect in the signal ratio in the repeat runs, not every such curve was filed as active; the % refers to the signal ratio). In a few lines: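 VDR-bla cells were treated with compound plus 3 nM final 1alpha,25-dihydroxyvitamin D3 for 16 h at 37C. Beta-lactamase reporter read by B/G FRET substrate fluorescence after 2 h at room temperature. qHTS format.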
Assay [11] in a line: qHTS assay to identify small molecule agonists of the vitamin D receptor (VDR) signaling pathway - cell viability counter screen (AID 743224). Note: nearly all actives have a fitted effect of over 50% in size. Note: potency is the fitted concentration of half-maximal effect. In outline: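 Viability is measured in the same wells as the VDR-bla reporter assay: after 16 h compound treatment and 2 h substrate loading, CellTiter-Glo is added and luminescence read 30 min later.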
The nature of assay [12]: qHTS assay to identify small molecule antagonists of the vitamin D receptor (VDR) signaling pathway - cell viability counter screen (AID 743225). Note: nearly all actives have a fitted effect of over 50% in size. In outline:
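VDR-UAS-bla HEK 293T cells were plated and incubated 4 h at 37C, then dosed with compound plus 3 nM (final) 1-alpha,25-dihydroxyvitamin D3 for 16 h. After the 2 h beta-lactamase read, viability in the same wells was read as CellTiter-Glo luminescence after 30 min at room temperature.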

Assay [13] can be described thus: qHTS assay to identify small molecule agonists of the NFkB signaling pathway - cell viability counter screen (AID 1159515; calls by dose curve; note: nearly all actives have a fitted effect of over 55% in size; note: potency is the fitted concentration of half-maximal effect). In a few lines: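 Multiplexed viability readout: after the 5 hr compound exposure and 1.5 hr FRET substrate step, CellTiter-Glo reagent went into the same NFkB-bla ME-180 wells; ATP luminescence was measured after 30 min at room temperature.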

The nature of assay [14]: qHTS assay to identify small molecule agonists of the endoplasmic reticulum stress response signaling pathway (AID 1159516; active = well fitted activation curve with a large enough effect in the signal ratio in the repeat runs, not every such curve was filed as active; the % refers to the signal ratio). In a few lines: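 Tox21 10K library screened in quantitative HTS format on ESRE-bla HeLa cells, a beta-lactamase reporter under ER stress response element control; 5 hr treatment, FRET read.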
The nature of assay [15]: qHTS assay to identify small molecule agonists of the endoplasmic reticulum stress response signaling pathway - cell viability counter screen (AID 1159517; calls by dose curve). In a few lines: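 Luminescence readout: CellTiter-Glo, 30 min RT, same wells as the ESRE-bla reporter read. HeLa ESRE-bla, 1,500 cells/well, o/n 37 C; cpd 5 hr 37 C/5% CO2.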
Assay [16] can be described thus: qHTS assay to identify small molecule antagonists of the retinoid-related orphan receptor gamma (ROR-gamma) signaling pathway - cell viability counter screen (AID 1159520). Note: nearly all actives have a fitted effect of over 50% in size. In a few lines:
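Tet-on ROR gamma CHO cells (1,000/well) were plated 4 hr, given compounds in DMSO for 2 hr at 37 C, then induced with 1 uM final doxycycline for 16 hr. Viability was read as ATP by CellTiter-Glo luminescence after 30 min.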

Assay [17] has as its target Nuclear receptor ROR-gamma (Homo sapiens) (UniProt P51449). The assay can be described thus: qHTS assay to identify small molecule antagonists of the retinoid-related orphan receptor gamma (ROR-gamma) signaling pathway (AID 1159521). In outline:
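Tet-on ROR-gamma CHO cells with ROR response element-luciferase reporter; compounds added 2 hr before 1 uM doxycycline induction, then 16 hr at 37 C. Antagonism scored as decreased ONE-Glo luminescence.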

Assay [18] is described as follows: qHTS assay to identify small molecule agonists of the AP-1 signaling pathway - cell viability counter screen (AID 1159525; calls by dose curve; note: nearly all actives have a fitted effect of over 55% in size). In a few lines: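 ME-180 AP-1-bla, 2500 cells/well, Opti-MEM + 0.5% dialyzed FBS; overnight 37 °C; cpd 15-pt titration, 5 h 37 °C; CellTiter-Glo 30 min RT; luminescence read; normalised to TOAB and DMSO controls.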
Assay [19] in a line: qHTS assay to identify small molecule agonists of the AP-1 signaling pathway (AID 1159526; calls by dose curve).

Bile acid receptor (Homo sapiens), sequence (Q96RI1 whole entry, looked up): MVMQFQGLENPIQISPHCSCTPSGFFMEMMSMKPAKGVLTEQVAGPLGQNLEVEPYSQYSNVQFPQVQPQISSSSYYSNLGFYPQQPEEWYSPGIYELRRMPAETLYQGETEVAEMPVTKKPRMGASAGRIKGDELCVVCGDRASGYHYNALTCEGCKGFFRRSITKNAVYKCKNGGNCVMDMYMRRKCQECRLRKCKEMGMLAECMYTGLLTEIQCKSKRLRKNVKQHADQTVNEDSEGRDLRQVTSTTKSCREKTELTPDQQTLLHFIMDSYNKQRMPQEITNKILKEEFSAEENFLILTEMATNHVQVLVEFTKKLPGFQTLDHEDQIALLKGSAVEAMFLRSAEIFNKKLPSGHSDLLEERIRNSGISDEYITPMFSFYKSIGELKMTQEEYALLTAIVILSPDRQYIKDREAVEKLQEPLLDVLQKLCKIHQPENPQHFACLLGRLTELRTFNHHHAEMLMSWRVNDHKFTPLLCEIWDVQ
Vitamin D3 receptor (Homo sapiens), sequence (P11473 whole entry, looked up): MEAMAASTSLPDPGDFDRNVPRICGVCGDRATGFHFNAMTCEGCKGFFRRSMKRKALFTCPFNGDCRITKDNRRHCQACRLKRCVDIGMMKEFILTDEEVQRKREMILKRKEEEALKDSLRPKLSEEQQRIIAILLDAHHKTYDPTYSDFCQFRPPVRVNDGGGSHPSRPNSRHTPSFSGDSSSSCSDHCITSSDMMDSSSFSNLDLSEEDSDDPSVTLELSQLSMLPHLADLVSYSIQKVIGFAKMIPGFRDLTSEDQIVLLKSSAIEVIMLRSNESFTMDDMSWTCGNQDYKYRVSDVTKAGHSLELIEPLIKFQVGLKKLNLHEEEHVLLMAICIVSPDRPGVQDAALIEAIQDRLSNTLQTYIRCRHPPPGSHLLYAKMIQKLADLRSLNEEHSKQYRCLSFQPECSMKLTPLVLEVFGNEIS
Peroxisome proliferator-activated receptor delta (Homo sapiens), sequence (Q03181 whole entry, looked up): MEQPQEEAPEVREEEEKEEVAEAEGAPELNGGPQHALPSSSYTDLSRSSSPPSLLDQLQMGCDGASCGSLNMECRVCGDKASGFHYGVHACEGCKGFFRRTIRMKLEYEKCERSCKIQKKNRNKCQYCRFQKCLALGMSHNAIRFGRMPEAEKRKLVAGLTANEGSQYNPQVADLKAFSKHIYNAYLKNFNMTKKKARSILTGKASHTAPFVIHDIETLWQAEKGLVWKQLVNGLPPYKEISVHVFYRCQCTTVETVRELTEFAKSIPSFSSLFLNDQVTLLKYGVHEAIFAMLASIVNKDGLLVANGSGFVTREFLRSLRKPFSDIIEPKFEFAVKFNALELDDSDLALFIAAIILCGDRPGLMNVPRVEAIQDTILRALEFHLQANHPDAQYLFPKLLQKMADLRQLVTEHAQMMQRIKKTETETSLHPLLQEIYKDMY

Take `c1nc[nH]n1`: the Potency result in assay [1], in assay [2], in assay [3], in [4], in assay [5] and in assay [6] was “inactive” in each case. Further, the Potency result in [8], in assay [11], in assay [12], in assay [13], in assay [15] and in [16] was “inactive” throughout. Moreover, the Potency result in assay [17] and in assay [18] was “inactive” in each case. Further, the outcome in assay [7], in assay [9], in assay [10], in assay [14] and in assay [19] was inactive.

Take `CCN(N=O)C(N)=O`: the Potency result in assay [1], in assay [2], in assay [3], in assay [4], in assay [5] and in assay [6] was “inactive” each time. Further, the Potency result in [8], in assay [11], in assay [12], in assay [13], in [15] and in assay [16] was “inactive” each time. Moreover, the Potency result in assay [17] and in assay [18] was “inactive” each time. Moreover, the outcome in assay [7], in [9], in [10], in assay [14] and in assay [19] was inactive.

On to `ClC1C(Cl)C(Cl)C(Cl)C(Cl)C1Cl` (stereo not drawn), for which the Potency entry in assay [1], in [2], in assay [3], in [4], in assay [5] and in assay [6] was “inactive” throughout. For the same compound, the Potency result in assay [8], in [11], in assay [12], in [15], in assay [16] and in [18] was “inactive” in each case. Besides, the call in assay [7], in assay [14] and in [19] was inactive. Besides, the Potency in assay [13] was 55.4 µM (active) and inactive.

Regarding `Cc1cc(Cl)ccc1OCCCC(=O)O`, the Potency result in assay [1], in [2], in assay [3], in [4], in assay [5] and in assay [6] was “inactive” throughout. Also, the Potency result in assay [8], in [11], in [12], in assay [13], in assay [15] and in [16] was “inactive” throughout. The Potency entry in [17] and in assay [18] was “inactive” in each case. Besides, the result in [7], in [9], in assay [10], in assay [14] and in assay [19] was inactive.

With `Oc1cc(Cl)ccc1Cl`, the Potency entry in assay [1], in [2], in assay [3], in [4], in assay [6] and in assay [8] was “inactive” each time. Moreover, the Potency entry in [11], in assay [12], in assay [13], in [15], in assay [16] and in [17] was “inactive” each time. The Potency result in assay [18] was “inactive”. In addition, the compound was called inactive in [9], in assay [10], in assay [14] and in [19].

Consider `CCCCNC(=O)n1c(NC(=O)OC)nc2ccccc21`, for which the Potency entry in [1], in assay [3], in [8], in assay [11], in assay [13] and in assay [15] was “inactive” each time. The Potency result in assay [16], in assay [17] and in assay [18] was “inactive” throughout. Further, the compound was classed as inactive in [7], in assay [9], in [14] and in assay [19].

With `C=CCN(CC=C)C(=O)C(Cl)Cl`, the Potency entry in assay [1], in [2], in assay [3], in assay [4], in assay [8] and in [11] was “inactive” each time. Moreover, the Potency result in assay [12], in assay [13], in assay [15], in [16], in assay [17] and in [18] was “inactive” in each case. Moreover, the result in assay [9], in assay [10], in assay [14] and in assay [19] was inactive.

Consider `O=P(O)(O)CCCl`, for which the Potency result in assay [1], in assay [2], in assay [3], in assay [4], in [5] and in [6] was “inactive” in each case. The Potency result in assay [8], in assay [11], in assay [12], in assay [13], in [15] and in [16] was “inactive” each time. The Potency entry in assay [17] and in assay [18] was “inactive” throughout. Further, the call in assay [7], in assay [9], in assay [10], in assay [14] and in [19] was inactive.

On to `CC(C)c1ccc(CO)cc1`, for which the Potency entry in assay [1], in [2], in assay [3], in [5], in [6] and in assay [8] was “inactive” each time. Also, the Potency result in assay [11], in [12], in assay [13], in assay [15], in assay [16] and in assay [17] was “inactive” each time. The Potency entry in assay [18] was “inactive”. For the same compound, the result in [7], in assay [9], in assay [10], in assay [14] and in assay [19] was inactive.

Take `NNC(N)=S`: the Potency entry in [2], in assay [5], in assay [6], in [8], in assay [12] and in assay [13] was “inactive” throughout. For the same compound, the Potency entry in [15], in assay [16], in [17] and in assay [18] was “inactive” each time. Also, the Potency was 8.07 µM (active) and inactive in assay [3]; 43.6 µM (active) in assay [4]; 32.1 µM (active) in [11]. Moreover, the result in assay [7], in assay [9], in assay [10] and in [14] was inactive.
